Holding throughout (assay): DAPPL (digital affinity profiling via proximity ligation, sequencing); 10 mM Tris-HCl pH 7.5, 50 mM NaCl, 1 mM DTT, 4% glycerol, room temperature, 30 min; GST-TFs on glutathione beads, 16-mer random dsDNA library, 0.1% formaldehyde crosslink after washing; high values mean tight binding
For one test, the target named is T1, FEV (Homo sapiens, UniProt Q99581 1-238).
T1 sequence: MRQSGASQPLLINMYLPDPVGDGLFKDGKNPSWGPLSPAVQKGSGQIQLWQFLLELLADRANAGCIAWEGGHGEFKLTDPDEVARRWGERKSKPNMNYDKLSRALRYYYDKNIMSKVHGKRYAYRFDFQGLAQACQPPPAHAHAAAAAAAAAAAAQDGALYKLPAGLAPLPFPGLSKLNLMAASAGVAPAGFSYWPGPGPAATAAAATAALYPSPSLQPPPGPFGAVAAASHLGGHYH
Particulars: protein: recombinant; tags: N-terminal GST; dsDNA, one strand shown. A digest of the protocol:
(§1)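 A tag-only sample was pooled with DNA-barcoded human transcription factors that had been expressed in yeast as GST fusions and captured on glutathione beads. The pools were incubated for 30 min at room temperature with 200 nmole of a random double-stranded 16-mer DNA library in Tris/NaCl/DTT/glycerol buffer, then washed, crosslinked with 0.1% formaldehyde, proximity-ligated (BsaI/T4 ligase, 1 h, 37 °C), PCR-amplified and sequenced on an Illumina NextSeq500. Binding signal is each hexamer's read frequency for a factor divided by its frequency for the tag-only sample.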

The next test deals with ETV5 (Homo sapiens, UniProt P41161 1-510). The conditions noted are these: protein: recombinant; tags: N-terminal GST; dsDNA, one strand shown. A digest of the protocol: as §1
Chain of ETV5 (P41161 whole entry): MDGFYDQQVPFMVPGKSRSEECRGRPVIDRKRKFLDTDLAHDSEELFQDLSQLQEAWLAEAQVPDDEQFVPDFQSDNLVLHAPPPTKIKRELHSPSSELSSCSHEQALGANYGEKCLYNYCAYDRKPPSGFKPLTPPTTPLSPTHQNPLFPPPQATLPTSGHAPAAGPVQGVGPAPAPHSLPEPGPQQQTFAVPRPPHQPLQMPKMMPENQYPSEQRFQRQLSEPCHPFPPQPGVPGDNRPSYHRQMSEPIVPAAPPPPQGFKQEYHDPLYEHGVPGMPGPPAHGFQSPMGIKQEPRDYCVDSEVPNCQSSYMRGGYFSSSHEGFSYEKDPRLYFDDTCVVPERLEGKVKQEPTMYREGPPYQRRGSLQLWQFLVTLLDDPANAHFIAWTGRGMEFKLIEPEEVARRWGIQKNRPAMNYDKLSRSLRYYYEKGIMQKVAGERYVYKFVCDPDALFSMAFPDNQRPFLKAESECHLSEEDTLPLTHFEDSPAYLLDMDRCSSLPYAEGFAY
Another test addresses HSF1 (Homo sapiens, UniProt Q00613 1-529). Particulars: protein: recombinant; tags: N-terminal GST; chain copies: 3; dsDNA, one strand shown. A digest of the protocol:
as §1

Another test concerns the target T2, SPIC (Homo sapiens, UniProt Q8N5J4 1-248).
T2 sequence: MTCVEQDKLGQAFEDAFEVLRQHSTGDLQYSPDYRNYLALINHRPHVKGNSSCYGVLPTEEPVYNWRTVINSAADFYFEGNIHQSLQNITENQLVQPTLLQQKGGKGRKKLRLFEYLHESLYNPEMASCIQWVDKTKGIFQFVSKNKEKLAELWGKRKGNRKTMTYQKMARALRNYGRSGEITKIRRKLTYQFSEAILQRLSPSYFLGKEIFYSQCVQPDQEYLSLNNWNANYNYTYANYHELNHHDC
Particulars: protein: recombinant; tags: N-terminal GST; dsDNA, one strand shown. Put shortly:
as §1

The next test has as its target ELF4 (Homo sapiens, UniProt Q99607 1-663). Particulars: protein: recombinant; tags: N-terminal GST; dsDNA, one strand shown. A digest of the protocol: as §1
Another test addresses T3, ELK4 (Homo sapiens, UniProt P28324-2 1-405).
T3 sequence: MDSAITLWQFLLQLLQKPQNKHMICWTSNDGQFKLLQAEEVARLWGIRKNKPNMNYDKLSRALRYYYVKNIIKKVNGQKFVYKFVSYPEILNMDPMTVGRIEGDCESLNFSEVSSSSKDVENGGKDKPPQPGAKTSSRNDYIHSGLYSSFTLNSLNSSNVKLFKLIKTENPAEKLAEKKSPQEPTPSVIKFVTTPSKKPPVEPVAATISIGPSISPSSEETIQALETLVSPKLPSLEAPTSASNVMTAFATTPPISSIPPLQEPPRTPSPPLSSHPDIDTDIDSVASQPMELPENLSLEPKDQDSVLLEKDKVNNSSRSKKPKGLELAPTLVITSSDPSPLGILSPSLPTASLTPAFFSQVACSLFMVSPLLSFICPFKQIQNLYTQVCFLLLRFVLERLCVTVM
The conditions noted are these: protein: recombinant; tags: N-terminal GST; dsDNA, one strand shown. A digest of the protocol:
as §1

For the next test, the target named is T4, ETV2 (Homo sapiens, UniProt O00321 1-342).
T4 sequence: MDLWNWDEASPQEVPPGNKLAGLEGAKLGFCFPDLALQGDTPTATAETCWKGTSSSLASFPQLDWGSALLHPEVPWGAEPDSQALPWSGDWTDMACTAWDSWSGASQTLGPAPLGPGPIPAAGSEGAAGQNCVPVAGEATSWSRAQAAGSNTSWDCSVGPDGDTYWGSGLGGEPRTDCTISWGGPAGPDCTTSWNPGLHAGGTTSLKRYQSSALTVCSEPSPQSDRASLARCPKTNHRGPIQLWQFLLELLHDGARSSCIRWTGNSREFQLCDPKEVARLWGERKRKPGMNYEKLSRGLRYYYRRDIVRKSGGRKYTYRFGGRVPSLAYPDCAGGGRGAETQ
The conditions noted are these: protein: recombinant; tags: N-terminal GST; dsDNA, one strand shown. Put shortly: as §1

A further test addresses T5, ELF3 (Homo sapiens, UniProt P78545 1-371).
T5 sequence: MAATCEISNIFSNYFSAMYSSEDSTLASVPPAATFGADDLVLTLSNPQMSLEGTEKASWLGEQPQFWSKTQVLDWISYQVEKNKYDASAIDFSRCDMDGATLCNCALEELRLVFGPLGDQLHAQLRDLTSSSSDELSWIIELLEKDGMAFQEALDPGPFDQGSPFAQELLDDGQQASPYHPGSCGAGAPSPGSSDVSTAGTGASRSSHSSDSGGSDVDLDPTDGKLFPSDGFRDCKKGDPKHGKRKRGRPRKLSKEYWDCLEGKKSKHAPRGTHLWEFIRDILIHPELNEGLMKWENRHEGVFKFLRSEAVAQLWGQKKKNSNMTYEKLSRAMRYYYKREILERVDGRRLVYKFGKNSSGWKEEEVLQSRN
Particulars: protein: recombinant; tags: N-terminal GST; dsDNA, one strand shown. A digest of the protocol:
as §1

Another test has as its target CRX (Homo sapiens, UniProt O43186 1-299). Particulars: protein: recombinant; tags: N-terminal GST; dsDNA, one strand shown. Put shortly:
as §1

For the next test, the target named is ETV1 (Homo sapiens, UniProt P50549 1-477). Particulars: protein: recombinant; tags: N-terminal GST; dsDNA, one strand shown. Put shortly:
as §1

A further test has as its target T6, ERF (Homo sapiens, UniProt P50548 1-548).
T6 sequence: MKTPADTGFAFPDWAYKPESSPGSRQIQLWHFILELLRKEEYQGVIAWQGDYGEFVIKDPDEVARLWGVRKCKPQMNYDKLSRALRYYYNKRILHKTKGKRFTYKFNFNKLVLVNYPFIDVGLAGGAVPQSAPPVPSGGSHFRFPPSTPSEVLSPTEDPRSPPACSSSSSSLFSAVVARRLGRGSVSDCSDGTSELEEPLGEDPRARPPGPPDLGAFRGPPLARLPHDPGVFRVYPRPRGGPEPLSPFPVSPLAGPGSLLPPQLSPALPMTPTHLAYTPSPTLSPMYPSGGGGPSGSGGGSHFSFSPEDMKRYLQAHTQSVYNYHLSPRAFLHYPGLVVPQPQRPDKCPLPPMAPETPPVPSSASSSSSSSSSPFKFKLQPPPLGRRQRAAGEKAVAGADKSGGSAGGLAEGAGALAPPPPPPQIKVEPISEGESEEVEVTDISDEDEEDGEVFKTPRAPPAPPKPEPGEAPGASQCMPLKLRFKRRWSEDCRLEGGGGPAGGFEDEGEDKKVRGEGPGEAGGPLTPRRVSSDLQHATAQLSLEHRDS
Particulars: protein: recombinant; tags: N-terminal GST; dsDNA, one strand shown. Put shortly:
as §1

The target in the next test is T7, ETV3L (Homo sapiens, UniProt Q6ZN32 1-361).
T7 sequence: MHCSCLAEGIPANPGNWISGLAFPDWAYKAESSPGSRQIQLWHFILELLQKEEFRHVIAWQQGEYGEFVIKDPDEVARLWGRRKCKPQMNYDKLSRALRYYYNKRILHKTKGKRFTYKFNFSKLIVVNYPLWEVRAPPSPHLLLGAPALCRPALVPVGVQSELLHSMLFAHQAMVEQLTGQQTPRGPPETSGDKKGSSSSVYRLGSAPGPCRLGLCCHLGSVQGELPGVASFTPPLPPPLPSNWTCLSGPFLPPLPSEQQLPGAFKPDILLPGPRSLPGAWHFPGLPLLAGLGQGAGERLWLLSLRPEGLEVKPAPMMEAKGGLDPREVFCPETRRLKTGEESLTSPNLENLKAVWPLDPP
Particulars: protein: recombinant; tags: N-terminal GST; dsDNA, one strand shown. A digest of the protocol:
as §1

The next test concerns the target T8, ETS2 (Homo sapiens, UniProt P15036 1-469).
T8 sequence: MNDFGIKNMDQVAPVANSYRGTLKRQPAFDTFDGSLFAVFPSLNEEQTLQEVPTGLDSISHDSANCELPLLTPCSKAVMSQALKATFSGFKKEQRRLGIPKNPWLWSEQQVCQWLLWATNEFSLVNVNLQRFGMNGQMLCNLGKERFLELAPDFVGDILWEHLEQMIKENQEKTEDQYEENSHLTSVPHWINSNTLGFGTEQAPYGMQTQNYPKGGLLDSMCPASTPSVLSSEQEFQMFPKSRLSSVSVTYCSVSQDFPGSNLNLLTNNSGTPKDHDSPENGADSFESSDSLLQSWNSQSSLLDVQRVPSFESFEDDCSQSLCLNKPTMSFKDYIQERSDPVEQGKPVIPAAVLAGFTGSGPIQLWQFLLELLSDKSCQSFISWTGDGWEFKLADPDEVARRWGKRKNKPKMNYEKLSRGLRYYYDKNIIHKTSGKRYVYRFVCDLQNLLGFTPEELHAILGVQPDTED
The conditions noted are these: protein: recombinant; tags: N-terminal GST; dsDNA, one strand shown. Put shortly:
as §1

For another test, the target named is T9, SPDEF (Homo sapiens, UniProt O95238 1-335).
T9 sequence: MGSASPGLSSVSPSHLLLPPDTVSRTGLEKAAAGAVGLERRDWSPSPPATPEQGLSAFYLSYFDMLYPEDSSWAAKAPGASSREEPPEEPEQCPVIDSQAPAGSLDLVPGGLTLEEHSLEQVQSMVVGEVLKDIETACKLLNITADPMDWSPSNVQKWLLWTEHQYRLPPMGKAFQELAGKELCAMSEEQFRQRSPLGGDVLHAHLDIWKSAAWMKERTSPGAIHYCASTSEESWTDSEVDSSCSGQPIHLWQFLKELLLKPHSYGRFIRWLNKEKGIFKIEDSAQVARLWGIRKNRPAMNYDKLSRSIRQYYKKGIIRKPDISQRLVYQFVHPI
The conditions noted are these: protein: recombinant; tags: N-terminal GST; dsDNA, one strand shown. Put shortly:
as §1

The target of the next test is T10, ETV7 (Homo sapiens, UniProt Q9Y603 1-341).
T10 sequence: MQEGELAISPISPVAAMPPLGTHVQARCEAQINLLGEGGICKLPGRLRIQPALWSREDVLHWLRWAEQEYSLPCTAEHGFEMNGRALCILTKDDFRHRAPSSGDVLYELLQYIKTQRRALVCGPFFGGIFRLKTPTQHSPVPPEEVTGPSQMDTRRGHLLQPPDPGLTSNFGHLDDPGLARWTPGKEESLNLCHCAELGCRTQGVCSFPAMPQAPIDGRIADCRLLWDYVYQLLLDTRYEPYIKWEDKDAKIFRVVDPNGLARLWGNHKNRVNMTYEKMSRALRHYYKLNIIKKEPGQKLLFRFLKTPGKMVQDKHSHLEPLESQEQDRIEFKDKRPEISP
Particulars: protein: recombinant; tags: N-terminal GST; dsDNA, one strand shown. A digest of the protocol:
as §1

The next test deals with T11, ELF5 (Homo sapiens, UniProt Q9UKW6-2 1-255).
T11 sequence: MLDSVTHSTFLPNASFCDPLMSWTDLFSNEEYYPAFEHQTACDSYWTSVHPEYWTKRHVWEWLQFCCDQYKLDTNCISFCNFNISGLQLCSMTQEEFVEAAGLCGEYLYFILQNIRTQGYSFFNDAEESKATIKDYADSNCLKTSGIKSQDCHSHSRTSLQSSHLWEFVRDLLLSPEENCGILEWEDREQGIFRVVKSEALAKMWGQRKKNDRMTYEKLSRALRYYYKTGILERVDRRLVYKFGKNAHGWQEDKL
Particulars: protein: recombinant; tags: N-terminal GST; dsDNA, one strand shown. A digest of the protocol:
as §1

The target of a further test is T12, ETV3 (Homo sapiens, UniProt P41162-2 1-143).
T12 sequence: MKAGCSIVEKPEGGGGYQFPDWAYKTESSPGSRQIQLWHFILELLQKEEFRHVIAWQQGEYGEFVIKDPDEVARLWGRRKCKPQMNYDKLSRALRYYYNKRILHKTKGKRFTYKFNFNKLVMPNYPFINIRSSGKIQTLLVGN
Particulars: protein: recombinant; tags: N-terminal GST; dsDNA, one strand shown. A digest of the protocol: as §1

The next test addresses ETV6 (Homo sapiens, UniProt P41212 1-452). Particulars: protein: recombinant; tags: N-terminal GST; dsDNA, one strand shown. Put shortly:
as §1

Chain of ETV6 (P41212 whole entry): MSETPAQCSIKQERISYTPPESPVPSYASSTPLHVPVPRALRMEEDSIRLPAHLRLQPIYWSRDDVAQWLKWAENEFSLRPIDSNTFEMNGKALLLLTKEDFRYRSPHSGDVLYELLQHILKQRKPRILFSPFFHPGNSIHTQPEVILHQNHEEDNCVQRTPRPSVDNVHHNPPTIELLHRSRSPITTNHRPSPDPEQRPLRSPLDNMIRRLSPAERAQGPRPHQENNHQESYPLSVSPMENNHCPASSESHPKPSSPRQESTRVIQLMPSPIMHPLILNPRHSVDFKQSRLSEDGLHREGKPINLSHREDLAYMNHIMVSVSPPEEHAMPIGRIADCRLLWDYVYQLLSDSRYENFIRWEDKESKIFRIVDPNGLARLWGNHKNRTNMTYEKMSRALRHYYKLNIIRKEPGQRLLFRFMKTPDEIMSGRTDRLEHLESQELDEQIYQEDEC
Chain of CRX (O43186 whole entry): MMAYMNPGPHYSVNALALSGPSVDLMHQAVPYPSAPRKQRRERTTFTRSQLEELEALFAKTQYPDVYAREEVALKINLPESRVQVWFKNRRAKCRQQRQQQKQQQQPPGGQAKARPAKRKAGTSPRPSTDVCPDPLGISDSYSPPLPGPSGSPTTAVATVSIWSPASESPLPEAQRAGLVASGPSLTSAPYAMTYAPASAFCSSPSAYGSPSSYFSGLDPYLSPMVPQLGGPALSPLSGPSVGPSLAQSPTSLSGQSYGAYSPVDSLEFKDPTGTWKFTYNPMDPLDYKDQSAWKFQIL
Chain of ELF4 (Q99607 whole entry): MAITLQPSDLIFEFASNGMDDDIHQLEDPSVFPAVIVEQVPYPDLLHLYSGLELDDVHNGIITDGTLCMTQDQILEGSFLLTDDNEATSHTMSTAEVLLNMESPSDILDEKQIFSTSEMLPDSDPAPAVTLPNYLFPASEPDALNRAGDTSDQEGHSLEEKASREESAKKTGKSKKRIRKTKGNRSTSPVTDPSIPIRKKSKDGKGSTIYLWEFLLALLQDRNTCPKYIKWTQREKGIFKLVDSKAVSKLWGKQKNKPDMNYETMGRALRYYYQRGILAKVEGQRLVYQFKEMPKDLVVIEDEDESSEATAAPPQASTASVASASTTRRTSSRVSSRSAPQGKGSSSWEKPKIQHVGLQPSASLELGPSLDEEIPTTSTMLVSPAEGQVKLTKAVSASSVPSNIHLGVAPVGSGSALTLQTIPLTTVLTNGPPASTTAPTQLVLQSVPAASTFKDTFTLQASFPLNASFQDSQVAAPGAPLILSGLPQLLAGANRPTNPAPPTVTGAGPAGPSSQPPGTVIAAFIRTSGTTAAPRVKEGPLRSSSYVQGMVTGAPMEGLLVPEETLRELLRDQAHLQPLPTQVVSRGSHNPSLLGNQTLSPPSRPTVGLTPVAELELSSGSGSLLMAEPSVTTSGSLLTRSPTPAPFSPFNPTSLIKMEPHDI
Chain of HSF1 (Q00613 whole entry): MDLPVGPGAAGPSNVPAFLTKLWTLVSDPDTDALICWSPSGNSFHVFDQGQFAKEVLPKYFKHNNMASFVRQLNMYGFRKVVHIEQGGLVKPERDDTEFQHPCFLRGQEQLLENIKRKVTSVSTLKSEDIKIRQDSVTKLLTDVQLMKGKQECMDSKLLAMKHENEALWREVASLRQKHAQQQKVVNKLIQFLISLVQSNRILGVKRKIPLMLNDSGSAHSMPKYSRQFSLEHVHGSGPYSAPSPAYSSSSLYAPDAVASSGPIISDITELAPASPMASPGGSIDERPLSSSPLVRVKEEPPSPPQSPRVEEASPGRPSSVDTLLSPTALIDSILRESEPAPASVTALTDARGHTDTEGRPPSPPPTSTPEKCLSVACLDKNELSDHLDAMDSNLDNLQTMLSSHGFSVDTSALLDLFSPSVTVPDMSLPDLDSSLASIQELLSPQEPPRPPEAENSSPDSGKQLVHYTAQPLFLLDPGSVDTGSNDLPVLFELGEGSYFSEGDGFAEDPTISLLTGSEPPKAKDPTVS
Chain of ETV1 (P50549 whole entry): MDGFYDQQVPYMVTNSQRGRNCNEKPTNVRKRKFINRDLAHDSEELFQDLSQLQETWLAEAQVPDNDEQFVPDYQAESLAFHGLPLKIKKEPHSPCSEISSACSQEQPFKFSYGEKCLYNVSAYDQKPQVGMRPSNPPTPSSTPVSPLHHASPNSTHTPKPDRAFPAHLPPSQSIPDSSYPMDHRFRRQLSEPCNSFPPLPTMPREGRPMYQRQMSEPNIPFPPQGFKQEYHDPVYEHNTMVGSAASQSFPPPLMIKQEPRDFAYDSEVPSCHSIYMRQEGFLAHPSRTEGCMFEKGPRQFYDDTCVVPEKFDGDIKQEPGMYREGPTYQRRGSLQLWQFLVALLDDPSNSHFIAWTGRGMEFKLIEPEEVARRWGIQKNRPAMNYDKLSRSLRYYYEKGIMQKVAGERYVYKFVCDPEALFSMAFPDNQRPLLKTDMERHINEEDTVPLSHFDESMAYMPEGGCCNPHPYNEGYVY

On to TTGGTT, for which the binding signal with FEV was 1.31 fold enrichment (6-mer frequency, TF over GST control); with ETV5 it was 1.44 fold enrichment (6-mer frequency, TF over GST control); with HSF1, 1.18 fold enrichment (6-mer frequency, TF over GST control); with SPIC it was 1.47 fold enrichment (6-mer frequency, TF over GST control); with ELF4, 1.42 fold enrichment (6-mer frequency, TF over GST control); in the test with ELK4 it was 1.32 fold enrichment (6-mer frequency, TF over GST control). Moreover, the binding signal with ETV2 was 1.29 fold enrichment (6-mer frequency, TF over GST control); with ELF3 it was 1.23 fold enrichment (6-mer frequency, TF over GST control); with CRX, 1.29 fold enrichment (6-mer frequency, TF over GST control); in the test with ETV1, 1.4 fold enrichment (6-mer frequency, TF over GST control); with ERF, 1.43 fold enrichment (6-mer frequency, TF over GST control); with ETV3L, 1.45 fold enrichment (6-mer frequency, TF over GST control). Further, the binding signal in the test with ETS2 was 1.48 fold enrichment (6-mer frequency, TF over GST control); with SPDEF, 1.45 fold enrichment (6-mer frequency, TF over GST control); in the test with ETV7, 1.52 fold enrichment (6-mer frequency, TF over GST control); with ELF5 it was 1.37 fold enrichment (6-mer frequency, TF over GST control); with ETV3 it was 1.36 fold enrichment (6-mer frequency, TF over GST control); with ETV6, 1.44 fold enrichment (6-mer frequency, TF over GST control).

The values above are taken from PMC7862700, “An all-to-all approach to the identification of sequence-specific readers for epigenetic DNA modifications on cytosine”.
